Pf Dd2 growth = qHTS Primary assay for Inhibitors of Plasmodium falciparum Dd2 growth in vitro; 120,000 compounds, 4.3% hits; P. falciparum Dd2 growth, SYBR Green, 72 h; Potency, µM (doses to about 28.9 µM), for the others: at the highest dose activity, negative = inhibition, actives largely listed as inhibitors; AID 1347417, 2020; active = well fitted inhibition curve with a large enough effect;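 note: plate controls were DMSO vehicle for no effect and reference drug for full effect; nearly all actives have a fitted effect of over 65% in size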
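Readout: SYBR Green fluorescence, 485 nm excitation, 535 nm emission, after ~16 h lysis at 37C. Before that, Dd2-infected red cells (2.5% hematocrit) grew 72 h with compound, 29 uM top final concentration.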
* marks the source's active call; other numbers are inactive results; [ ] = remark or other dose. Many of the other results were omitted from the sample, so hits are more common in it than they were. Potency is the fitted concentration of half-maximal effect.

Screening CCC(=O)NCC(=O)N1CCCCCCNC(=O)CC1c1ccccc1 (stereo unspecified) returned Pf Dd2 growth 32.7%.
Screening COc1ccc(CCNC(=O)Cn2cc(C(=O)c3ccc(F)cc3)c(=O)c3ccc(C)nc32)cc1OC returned Pf Dd2 growth inactive.
`O=C(NC1CC1)c1ccc(CC2CCN(C(=O)c3ccc4ccccc4n3)CC2)cc1` gave Pf Dd2 growth 2µM*.
Screening CC(C)(C)NC(=O)CN1C(=O)C(c2ccccc2)=NC12CCCCC2 returned Pf Dd2 growth 27.6%.
For Cn1nc(-c2ccc(C(=O)Nc3cccc(C(F)(F)F)c3)cc2)c2ccccc2c1=O the results were Pf Dd2 growth 2.7%.
Screening O=C(NCc1cccnc1Oc1ccccc1)c1ccccn1 returned Pf Dd2 growth 1.4%.
Cn1cnc2ccc(-c3cccc(C(F)(F)F)c3)nc2c1=O was read as Pf Dd2 growth 4.47µM*.
`Cc1ccc(CN2CCC3(CC2)CC(=O)N(c2ccccc2)c2ccccc2O3)cc1` gave Pf Dd2 growth inactive.
For COC(=O)C1=C(C)N=C2SC=C(CC(=O)NC3CC3)N2C1c1ccc(C)cc1C (stereo unspecified) the results were Pf Dd2 growth inactive.
For CN1CCN(C2(CNC(=O)c3ccc(C(C)(C)C)cc3)CCCCC2)CC1 the results were Pf Dd2 growth inactive.
`CC(C)NC(=O)N1CCNc2cnc(Nc3cccc(F)c3)nc2C1` gave Pf Dd2 growth -7.1%[44.1 µM].
For Cc1cccc(NC(c2cccc(Cl)c2)c2ccc3cccnc3c2O)n1 (stereo unspecified) the results were Pf Dd2 growth 2.51µM*.
O=C(O)c1cn(Cc2ccccc2F)nn1 was read as Pf Dd2 growth -18.3%.
For COc1ccc(-c2cc(N3CCC(NC(=O)c4ccc(C)c(C)c4)C3)n[nH]2)cc1 (stereo unspecified) the results were Pf Dd2 growth -4.2%.
COc1ccc(C(C)NC(=O)C2CCN(C(=O)c3ncn4c3COC(c3ccccc3)C4)CC2)cc1 (stereo unspecified) was read as Pf Dd2 growth 7.94µM*.
COc1cccc(NC(=O)Nc2ccc3nc(N4CCN(C)CC4)cc(C)c3c2)c1 was read as Pf Dd2 growth 2.51µM*.
For COCCN1C(=O)CCC2(C(=O)NCc3cccc(OC)c3OC)CCCC=C12 (stereo unspecified) the results were Pf Dd2 growth inactive.
Screening COc1ccc(OC)c(NC(=O)c2cccn2-c2nnc(N3CCCCC3)s2)c1 returned Pf Dd2 growth -24.7%.
For COc1ccccc1CCC(=O)N1CCC2(CC1)N=C(c1ccc(Cl)cc1)NO2 the results were Pf Dd2 growth inactive.
CN1CCN(c2ncc(C(=O)O)c(-c3ccccc3)n2)CC1 was read as Pf Dd2 growth 6.3%.
For Cc1cccc(Cn2c(=O)n(CC3CCC(C(=O)NC(C)C)CC3)c(=O)c3sccc32)c1 (stereo unspecified) the results were Pf Dd2 growth -4.7%.
`COc1ccc(NC(=O)N2CC(N(C3CCOCC3)S(C)(=O)=O)C2)cc1F` gave Pf Dd2 growth -4.8%.
Screening COc1cc(OC)cc(C(=O)N2CCC(Cc3nc(-c4cccc(OC)c4)no3)CC2)c1 returned Pf Dd2 growth inactive.
CCNc1cc(N2CCC(CCC(=O)NCc3c(C)nn(C)c3C)CC2)ncn1 was read as Pf Dd2 growth -15.3%.
`OCc1cccc(-c2ccc3ncc(Nc4cccc(F)c4)n3n2)c1` gave Pf Dd2 growth inactive.
`COCCNC(=O)N1CCC(C2CCNC2)CC1` (stereo unspecified) gave Pf Dd2 growth 6.5%.
Cc1ccccc1Cn1cnc2c(oc3ccccc32)c1=O was read as Pf Dd2 growth 8.91µM*.
`CN(Cc1nc(Cc2ccccc2Cl)no1)Cc1cccc2cnccc12` gave Pf Dd2 growth -5.1%.
Screening N#Cc1ccc(CN2C[C@@H]3OCC(=O)N(CC(N)=O)[C@@H]3C2)cc1 returned Pf Dd2 growth 4.0%[44.1 µM].
`COc1ccccc1-n1cc(-c2nc(C3CCOC3)no2)cn1` (stereo unspecified) gave Pf Dd2 growth -13.6%.
`COc1ccc(-c2c(C)c3ccc(O)c(CN4CCCC(C)C4)c3oc2=O)cc1OC` (stereo unspecified) gave Pf Dd2 growth 11.2µM*.
`CN1C(=O)c2cccn2CC1CNS(=O)(=O)c1ccc(F)cc1` (stereo unspecified) gave Pf Dd2 growth 4.8%.
`CN1C(=O)C(CC(=O)NCC2CCN(Cc3cccc(F)c3)CC2)=C2CCCCC21` (stereo unspecified) gave Pf Dd2 growth inactive.
`Cc1ncsc1C1N(C2CCN(C(=O)NC3CCCCC3)CC2)C(=O)C12CCCC2` (stereo unspecified) gave Pf Dd2 growth -5.0%.
Screening O=C(c1ccoc1)N1CCCC(Cc2nc(C3CCOCC3)no2)C1 (stereo unspecified) returned Pf Dd2 growth 5.5%.
For COc1ccc(CCNC(=O)CCCn2c(=O)c3ccccc3n(CC(=O)Nc3cccc(C)c3)c2=O)cc1OC the results were Pf Dd2 growth 10µM*.
For CC(=O)N1CCN(c2nc3c(s2)CC(C(=O)Nc2cc(F)cc(F)c2)CC3)CC1 (stereo unspecified) the results were Pf Dd2 growth 4.47µM*.
Screening CS(=O)(=O)N1CCCN(C(=O)C2CCCCC2)c2ccccc21 returned Pf Dd2 growth 32.9%.
O=C1CC(C(=O)N2CCC(O)(c3cccnc3)CC2)CN1Cc1ccccn1 (stereo unspecified) was read as Pf Dd2 growth -7.0%.
CCN(C(=O)Cn1c(SCC(=O)NCc2ccccc2)nc2ccccc21)c1cccc(C)c1 was read as Pf Dd2 growth -22.7%.
Screening N#Cc1cccnc1N1CCN(c2nccc(CCC(F)(F)F)n2)CC1 returned Pf Dd2 growth -24.7%.
`COc1ccc(-n2cc(-c3ccc4c(c3)OCO4)n(CC(=O)Nc3cccc(C)c3)c2=O)cc1` gave Pf Dd2 growth 12.6µM*.
Screening CCOC(=O)c1cnc2c(C)cc(C)cc2c1Nc1ccccc1OCC returned Pf Dd2 growth 0.0%.
COCCNC(=O)[C@@H]1C[C@@H](O)CN1C1CCN(C(=O)c2ccc(OC)nc2)CC1 was read as Pf Dd2 growth -3.5%.
`COC1C(=O)N(c2cccc(F)c2)C12CCN(C(=O)C(C)C)CC2` (stereo unspecified) gave Pf Dd2 growth -11.4%.
O=C(Cn1cnc2onc(-c3ccc(Cl)cc3)c2c1=O)Nc1ccc(F)cc1 was read as Pf Dd2 growth -21.8%.
Screening Cc1cnc(C2CC2)n1C1CCCN(Cc2ccccc2)C1 (stereo unspecified) returned Pf Dd2 growth inactive.
For COc1ccc(S(=O)(=O)N2CCC3(CC2)CC(N(C)Cc2ccccc2)CCO3)cc1 (stereo unspecified) the results were Pf Dd2 growth 11.2µM*.
CCc1noc(-c2cn(C3CCN(C(=O)c4ccc(C)s4)C3)nn2)n1 (stereo unspecified) was read as Pf Dd2 growth -2.3%.
Screening COc1ccc(CN2C[C@H]3CN(C(=O)C4CCOCC4)CCN3C2=O)cc1 returned Pf Dd2 growth 17.1%[44.1 µM].
Screening O=C1c2c(nc(CNc3cccc(F)c3)n2Cc2ccccc2)NCCN1CCN1CCOCC1 returned Pf Dd2 growth inactive.
`Cc1ccc(C2Cn3nnc(-c4noc(COc5ccc(F)cc5)n4)c3CO2)cc1` (stereo unspecified) gave Pf Dd2 growth -23.9%.

Screening data (PubChem BioAssay)
